Drawing on PubChem BioAssay AID827 (SRMLSC, 2007), this text covers viability for 5 molecules.

The campaign covered roughly 140,000 compounds. About 1,700 (1.2%) were called active. Only a selection was taken, and actives are over-represented in it overall. Unmarked numbers belong to inactive results.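 The calls were made as follows: active = viability at or below a set limit, 4 SD under the median of all tested compounds (cut at about 3.7% in these data); inactive = the rest.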

The test can be described thus: viability loss in PTEN-deleted colon tumor cells – cell-based, HCT116, CellTiter-Glo, primary screen (AID 827).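 Also: PTEN knockout HCT116 line with beta catenin targeted HCT116 as companion control.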 The conditions noted are these: HCT116 PTEN-null viability, 60 h, at 10 µM, hits give low values. For orientation: Cellular ATP, detected with luciferase, serves as a proxy for viable cell number.
One may read the viability as a read-out of living cells in per cent, often relative to untreated cells. Regarding `CN(C)c1ccc(/C=C2\CC3C4CC=C5CC(O)CCC5(C)C4CCC3(C)C2=O)cc1` (stereo not given), the viability is 2.86% (active).

For `O=c1[nH]c(=S)n(C2CC2)c(O)c1/C=N/N1CCOCC1`, the viability was 95.3%.

Consider `CCCCC(=O)N/N=C/c1c(O)n(CC)c(=S)n(CC)c1=O`, for which the viability is 11.8%.

With `CN(C)CC1CCCCC1OC(=O)c1ccc(Cl)c(Cl)c1` (stereo not given), the viability is 82.2%.

On to `Cc1cccc(-n2c(O)c(/C=N/N3CCOCC3)c(=O)[nH]c2=S)c1`, for which the viability is 108%.
